# Laboratory results reported in PubChem BioAssay AID624465 (National Center for Advancing Translational Sciences (NCATS), 2012).
# Among all 360,000 compounds or so, about 300 (0.083%) were called active. Rule as the data show it: active = activation above about 40%; inconclusive = between about 15% and that limit; inactive = weaker than that. For the sample, actives were picked, then their nearest neighbours and some compounds at random.
# Molecular target: D(2) dopamine receptor (Homo sapiens) (UniProt P14416)
# Assay: Beta-Arrestin HTS for Positive Allosteric Modulators of the Human D2 Dopamine Receptor: Agonists
# Conditions: DiscoveRx PathHunter D2 beta-arrestin, luminescence, 90 min; stronger effect = higher value; 100% = 57 uM dopamine signal
# Excerpt: There is great interest in identifying small molecule ligands for G-protein coupled receptors (GPCRs) as nearly 50% of all FDA-approved drugs target these important receptor proteins. […] Amongst the dopamine receptors (DARs), the D2 is arguably one of the most validated drug targets in neurology and psychiatry. For instance, all receptor-based antiparkinsonian drugs primarily work via stimulating the D2 DAR, whereas all FDA-approved antipsychotic agents are antagonists of this receptor. The D2 DAR is also therapeutically targeted in other disorders such as restless legs syndrome, tardive dyskinesia, Tourette's syndrome, and hyperprolactinemia.
# To this end, a miniaturized qHTS screen was developed to be screened against the Molecular Libraries Small Molecule Repository (MLSMR). This assay seeks to identify agonists against the D2 DAR.
# NIH Molecular Libraries Probe Production Network [MLPCN]
# NIH Chemical Genomics Center [NCGC]
# PI Name: David Sibley, National Institutes of Neurological Disorders and Stroke
# DiscoveRx D2 cells were thawed from frozen stock and seeded at 2,100 cells/ 3 uL/well media (DiscoveRx Plating Reagent 2) with MultiDrop Combi dispenser (Thermo Scientific, Logan, UT) onto white tissue culture treated 1536-well Aurora plates (Brooks Automation, Chelmsford, MA) and allowed to attach overnight at 37 deg C, 5% CO2. Next, 23 nL/well of compound solutions in DMSO were added with a pintool transfer (Kalypsis, San Diego, CA). As the positive control, 1 uL/well dopamine (EC100, 57 uM final concentration) diluted in buffer (HBSS + 10 mM HEPES + SMB + 0.1% Tween-20) was dispensed to 1 column of each plate. The rest of the plate was dispensed with buffer only, 1 uL/well as well. The cells were stimulated by compounds or dopamine control for 90 minutes at 37 deg C, 5% CO2, after which 1.5 ul/well of DiscoveRx detection reagent was added with BioRAPTR FRD dispenser. The detection reagent was prepared by mixing of Galacton Star Substrate, Emerald II solution and PathHunter buffer (supplied by the assay kit) together at 1:5:19 proportion accordingly just prior to dispensing. The plates were incubated at ambient temperature for 1 hour and then the luminescent signal was read on ViewLux plate reader (PerkinElmer, Waltham, MA).
# D(2) dopamine receptor (Homo sapiens), sequence (P14416 whole entry, looked up): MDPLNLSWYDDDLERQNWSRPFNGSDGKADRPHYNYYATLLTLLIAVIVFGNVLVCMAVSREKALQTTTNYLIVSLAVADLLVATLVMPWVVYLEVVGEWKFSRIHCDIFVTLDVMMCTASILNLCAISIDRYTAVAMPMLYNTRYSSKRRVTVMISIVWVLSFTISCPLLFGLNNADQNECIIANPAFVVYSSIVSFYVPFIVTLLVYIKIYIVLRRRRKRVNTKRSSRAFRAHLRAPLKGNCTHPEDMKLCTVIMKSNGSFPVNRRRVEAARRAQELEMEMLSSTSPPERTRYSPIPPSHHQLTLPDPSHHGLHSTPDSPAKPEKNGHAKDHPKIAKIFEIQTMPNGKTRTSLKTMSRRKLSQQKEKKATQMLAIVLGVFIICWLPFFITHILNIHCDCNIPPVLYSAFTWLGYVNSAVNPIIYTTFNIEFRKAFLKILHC
row,Compound,activation
1,O=C(NNc1nc(N2CCCC2)nc(N2CCCC2)n1)c1ccccc1,1.25% (inactive)
2,CCCN(CCc1ccccc1)C1CCc2c(O)cccc2C1 (stereo not given),56.1% (active)
3,Cc1cccc2nc(CNc3ccc(F)cc3)cn12,-2.67% (inactive)
4,CC(C)c1cccc(-c2csc(C(O)c3ccccc3)n2)c1 (stereo not given),5.04% (inactive)
5,CC(NCc1ccccc1OC1CCCC1)c1ccccc1 (stereo not given),-2.1% (inactive)
6,CC1=CC=CN2C1=NC(=O)CC2(C)C(=O)N(CC(=O)NC1CCCC1)c1ccccc1C (stereo not given),4.24% (inactive)
7,COc1ccc(C(=O)O/N=C(\N)c2ccccn2)cc1[N+](=O)[O-],42.1% (active)
8,COc1ccccc1CCNC(=O)CN1C(=O)NC2(CCCC2)C1=O,-3.81% (inactive)
9,CCNC(=O)Nc1ccc(S(=O)(=O)Nc2cnc(C)nc2C)cc1,-5.47% (inactive)
10,CCOC(=O)C(C)Sc1nnc(CSc2nc3nc(C)cc(C)n3n2)o1 (stereo not given),-4.24% (inactive)
11,Cc1ccc(-c2csc(C(C#N)=C(O)CN3CCN(C(=O)c4ccco4)CC3)n2)cc1,9.93% (inactive)
12,COc1ccc([N+](=O)[O-])cc1NC(=O)c1ccc(N(Cc2ccccc2C)S(C)(=O)=O)cc1,1.42% (inactive)
13,Oc1ccc(CN2CCN(c3ncccn3)CC2)cc1,57.4% (active)
14,CC1CCN(c2nc3c(c(=O)[nH]c(=O)n3C)n2CCCc2ccccc2)CC1,1.37% (inactive)
15,NC(=O)C(Cc1ccccc1)NC(=O)C12CC3CC(CC(C3)C1)C2 (stereo not given),-2.84% (inactive)
16,CCC(=O)OCc1c(C(F)(F)F)nn(C)c1Oc1cccc(C(F)(F)F)c1,-2.87% (inactive)
17,CCCCCN(C(=O)NC(=O)Nc1cccc(C)c1C)S(C)(=O)=O,-5.29% (inactive)
18,O=C1N(c2ccccc2)C(=Nc2ccccc2)SC12CC2,-5.55% (inactive)
19,Cc1ccc(CN2CCN(/N=C/c3cccnc3)CC2)c(C)c1,-1.75% (inactive)
20,CC(=O)NC(c1ccccc1)c1nc(-c2ccccc2C)cs1 (stereo not given),73.4% (active)
21,O=C(c1ccco1)N1CCN(C(=S)Nc2cc(F)cc(F)c2)CC1,0.341% (inactive)
22,COc1cccc(C(O)c2ncc(-c3ccc4ccccc4c3)[nH]2)c1 (stereo not given),-2.42% (inactive)
23,C=CS(=O)c1sc(Cl)c(N2CCOCC2)c1[N+](=O)[O-] (stereo not given),-11% (inactive)
24,CCCCN1C(=O)C(=O)N(CC(=O)Nc2cccc(C(C)=O)c2)C1=O,-3.6% (inactive)
25,CCCC(=O)N1CCC1(C)C(=O)NS(=O)(=O)c1ccc(Cl)cc1 (stereo not given),-2.87% (inactive)
